Test results taken from PubChem BioAssay (NCATS).
Values joined by “and” are separate entries in the source; they are usually repeats but may differ in a detail not shown here. Equal values may be shown once. Records with an inconclusive call do not appear. A call without a number means that no potency is given here. Active and inactive are the calls of the source. The call rests on the fitted dose curve; in most records, active means well fitted curve in the direction sought with a large enough effect; inconclusive means small, poorly fitted or top-dose-only effect, or another doubt; inactive means no such curve, though single readings can be large; an effect the other way counts as inactive or inconclusive.

How the values were obtained:
[1] = molecular target: Tyrosine-protein kinase Yes (Homo sapiens) (UniProt P07947); experiment: qHTS for small molecule inhibitors of Yes1 kinase: Primary Screen (AID 686947); further: nearly all actives have a fitted effect of over 60% in size
In short: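 Yes1 (4 nM) preincubated 20 min with compound, then 60 min room-temperature reaction with 0.1 mM ATP and 0.3 mg/mL poly(E4Y) in pH 7.5 Tris, 10 mM MgCl2. ADP measured by ADP-Glo luminescence, normalised to enzyme/no-enzyme controls.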

[2] = qHTS for small molecule inhibitors of Yes1 kinase: Counter Assay (AID 686950);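 further: no kinase present so only ADP-Glo detection of a fixed ADP amount is tested; luminescence from ADP-Glo reporting ADP in a fixed ATP and ADP mixture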
In short: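 Luminescence read-out from ADP-Glo quantifies a fixed ADP amount (0.02 mM ADP with 0.08 mM ATP) after 60 min at room temperature; signal is normalized between DMSO wells with ATP/ADP and with 0.1 mM ATP alone.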

[3] = qHTS Assay for Identifying Gametocytocidal Compounds (AID 743244); further: potency means the concentration at half of the fitted maximal effect;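 on max response: actives lower the fluorescent signal which means gametocytes are killed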; settings: P. falciparum 3D7 stage III-V gametocytes, alamarBlue, 72 h; max response: stronger effect = lower value
In short: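 Stage III–V gametocytes of P. falciparum 3D7 were seeded at 20,000 cells/well onto pre-dispensed compounds. After 72 h, 37 °C, 5% CO2, alamarBlue was added for another 24 h.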

[4] = qHTS profiling for inhibitors of Plasmodium falciparum (3D7) proliferation (AID 743322);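 further: infected erythrocytes exposed to compound for 72 h before lysis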; settings: P. falciparum 3D7 proliferation, at 28.7 µM (top of the series)
In short: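 Erythrocytes infected with P. falciparum (0.3% parasitemia, 2.5% hematocrit) incubated with compounds 72 h at 37 C, 5% CO2. Lysis with saponin/Triton buffer containing SYBR Green I, overnight at room temperature in the dark; DNA fluorescence (485/535 nm) normalised to 0.29 uM artemisinin and DMSO.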

[5] = molecular target: Arylsulfatase A (Homo sapiens) (UniProt P15289); experiment: qHTS screen for enhancers of Arylsulfatase A (ASA1): LOPAC Validation Assay (AID 720538)
In short: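 Cell-based enhancement test: residual ASA activity in SV40-transformed I179S patient fibroblasts is measured by pNCS turnover (0.5mM final, 14h, room temperature) following 48h compound incubation; higher fluorescence indicates activation.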

[6] = qHTS for compounds that reverse cellular toxicity of Amyloid beta (A-beta) peptide in yeast: LOPAC Validation Assay (AID 720559)
In short: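 Here, A-beta-toxic yeast grow with test compounds at 30 C for 48 hr before optical density at 600 nm is recorded; data are normalized against DMSO and the FeCl3-clioquinol control.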

[7] = qHTS for Activators of Parkin Expression: LOPAC Validation Assay (NLuc Reporter) (AID 720572)
In short: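 Parkin promoter-driven FLuc/NLuc neuronal reporter cells; 24 h plating, 7-pt dose response, 24 h at 37 C/5% CO2; FLuc then NanoLuc reagent, 10 min each, luminescence; DMSO/positive control normalized.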

[8] = qHTS for Activators of Parkin Expression: LOPAC Validation Assay (FLuc Reporter) (AID 720573)
In short: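 Readout is FLuc luminescence from neuronal reporter cells (Parkin promoter, FLuc plus NLuc) after 24 h compound exposure in dose response. Values normalized to neutral DMSO and positive-control compounds.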

[9] = molecular target: T1, Hexokinase-4 (Homo sapiens) + Glucokinase regulatory protein (Homo sapiens) (UniProt P35557+Q14397); experiment: qHTS assay for inhibitors of recombinant human GCK-GKRP interaction: Diaphorase-coupled assay (AID 743205)
In short: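 Signal derives from resorufin generated by diaphorase, linked to GCK turnover of glucose (5 mM) and ATP (0.4 mM). Enzyme complex was added after a 20-minute compound preincubation and monitored for 30 minutes.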

[10] = molecular target: T1, Hexokinase-4 (Homo sapiens) + Glucokinase regulatory protein (Homo sapiens); experiment: qHTS assay for inhibitors of recombinant human GCK-GKRP interaction: ADP-Glo assay (AID 743206)
In short: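 GST-GCK and FLAG-GKRP (15 nM each in the dispensed mix, with 2 uM S6P) react with 0.4 mM ATP and 5 mM glucose (final) in Hepes pH 7.6 for 60 min at room temperature. ADP is measured by ADP-Glo luminescence.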

[11] = molecular target: T1, Hexokinase-4 (Homo sapiens) + Glucokinase regulatory protein (Homo sapiens); experiment: qHTS assay for inhibitors of recombinant human GCK-GKRP interaction: HTRF assay (AID 743207)
In short: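 Titration screening format: recombinant GST-GCK and FLAG-GKRP at 5 nM, S6P at 2 uM, labelled anti-tag antibodies, 60 min at RT, dual-wavelength HTRF readout.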

Chain of Arylsulfatase A (Homo sapiens) (P15289 whole entry, looked up): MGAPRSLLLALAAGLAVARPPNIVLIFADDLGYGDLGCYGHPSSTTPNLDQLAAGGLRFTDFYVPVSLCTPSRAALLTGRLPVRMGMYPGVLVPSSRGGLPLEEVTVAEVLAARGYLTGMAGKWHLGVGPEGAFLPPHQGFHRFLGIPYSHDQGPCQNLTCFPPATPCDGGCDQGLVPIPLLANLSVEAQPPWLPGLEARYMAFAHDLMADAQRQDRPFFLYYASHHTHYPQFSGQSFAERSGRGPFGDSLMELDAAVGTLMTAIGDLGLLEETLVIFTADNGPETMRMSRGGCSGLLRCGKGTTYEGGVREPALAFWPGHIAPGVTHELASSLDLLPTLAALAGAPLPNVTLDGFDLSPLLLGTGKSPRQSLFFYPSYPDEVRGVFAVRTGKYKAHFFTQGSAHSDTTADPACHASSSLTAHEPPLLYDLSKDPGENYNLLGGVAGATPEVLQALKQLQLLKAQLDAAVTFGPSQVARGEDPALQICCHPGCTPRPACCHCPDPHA
T1 sequence (P35557 whole entry, looked up): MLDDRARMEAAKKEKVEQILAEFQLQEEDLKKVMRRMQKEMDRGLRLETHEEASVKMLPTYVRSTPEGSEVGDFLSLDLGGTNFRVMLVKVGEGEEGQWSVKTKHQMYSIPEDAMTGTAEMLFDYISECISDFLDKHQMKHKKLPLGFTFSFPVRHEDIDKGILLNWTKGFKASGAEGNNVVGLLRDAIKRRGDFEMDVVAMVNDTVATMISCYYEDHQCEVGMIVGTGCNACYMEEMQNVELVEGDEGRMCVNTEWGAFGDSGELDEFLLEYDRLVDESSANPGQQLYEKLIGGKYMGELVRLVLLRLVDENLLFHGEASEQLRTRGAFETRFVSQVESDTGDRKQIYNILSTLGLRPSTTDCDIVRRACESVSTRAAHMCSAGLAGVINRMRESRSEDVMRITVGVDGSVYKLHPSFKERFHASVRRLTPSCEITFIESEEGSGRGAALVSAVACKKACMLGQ
T1 sequence (Q14397 whole entry, looked up): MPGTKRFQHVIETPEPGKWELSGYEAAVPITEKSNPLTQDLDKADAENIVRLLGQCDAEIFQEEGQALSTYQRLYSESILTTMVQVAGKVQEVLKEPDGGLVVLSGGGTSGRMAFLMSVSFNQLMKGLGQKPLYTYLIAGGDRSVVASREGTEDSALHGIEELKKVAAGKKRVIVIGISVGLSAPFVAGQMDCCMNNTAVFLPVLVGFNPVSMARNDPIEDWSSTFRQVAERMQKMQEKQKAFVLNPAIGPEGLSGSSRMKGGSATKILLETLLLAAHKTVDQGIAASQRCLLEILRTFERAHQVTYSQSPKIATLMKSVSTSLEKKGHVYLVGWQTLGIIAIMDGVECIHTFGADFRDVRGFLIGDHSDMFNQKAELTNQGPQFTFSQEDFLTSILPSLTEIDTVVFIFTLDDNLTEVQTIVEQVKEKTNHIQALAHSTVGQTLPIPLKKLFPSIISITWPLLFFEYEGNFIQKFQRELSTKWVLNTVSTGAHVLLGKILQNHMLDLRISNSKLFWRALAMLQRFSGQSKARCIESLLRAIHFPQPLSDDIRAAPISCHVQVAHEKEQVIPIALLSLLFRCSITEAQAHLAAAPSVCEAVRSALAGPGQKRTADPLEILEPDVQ
Chain of Tyrosine-protein kinase Yes (Homo sapiens) (P07947 whole entry, looked up): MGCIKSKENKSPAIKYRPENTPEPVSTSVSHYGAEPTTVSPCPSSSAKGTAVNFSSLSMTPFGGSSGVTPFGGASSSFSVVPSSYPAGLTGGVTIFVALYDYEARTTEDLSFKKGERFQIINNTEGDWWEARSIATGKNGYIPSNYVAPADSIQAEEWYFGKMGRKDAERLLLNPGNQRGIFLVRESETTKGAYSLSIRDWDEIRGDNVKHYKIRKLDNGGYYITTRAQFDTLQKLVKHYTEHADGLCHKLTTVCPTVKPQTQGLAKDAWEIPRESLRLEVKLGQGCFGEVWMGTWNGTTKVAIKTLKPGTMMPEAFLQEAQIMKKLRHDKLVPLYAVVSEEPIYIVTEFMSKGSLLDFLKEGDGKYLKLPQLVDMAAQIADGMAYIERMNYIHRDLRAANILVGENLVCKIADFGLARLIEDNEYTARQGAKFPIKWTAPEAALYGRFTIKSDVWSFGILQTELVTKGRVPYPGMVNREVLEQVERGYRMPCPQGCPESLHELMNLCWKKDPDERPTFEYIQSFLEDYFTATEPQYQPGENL

| Structure (SMILES) | Potency [1] | outcome [2] | max response [3] | remaining parasite growth % (stronger effect = lower value) [4] | Potency [5] | outcome [6] | outcome [7] | Potency [8] | Potency [9] | Potency [10] | Potency [11] | Potency [3] |
| --- | --- | --- | --- | --- | --- | --- | --- | --- | --- | --- | --- | --- |
| CC1(CN2CCC(n3c(=O)[nH]c4ccccc43)CC2)OCc2ccccc2-n2cccc21 (stereo not given) | inactive | inactive | -18.7% (inactive) and -2.64% (inactive) | 21.2% | – | – | – | – | – | – | – | – |
| Cc1cnc(C(=O)NCCc2ccc(S(=O)(=O)NC(=O)NC3CCCCC3)cc2)cn1 | – | – | 32.6% (inactive) and 12.5% (inactive) | – | inactive | inactive | inactive | inactive | inactive | inactive | inactive | – |
| NC12CC3CC(CC(C3)C1)C2 | – | – | -8.46% (inactive) | – | inactive | inactive | inactive | inactive | inactive | inactive | inactive | – |
| CC(CCc1ccc(O)cc1)NCCc1ccc(O)c(O)c1 (stereo not given) | – | – | 27.1% (inactive) | – | inactive | inactive | inactive | inactive | inactive | inactive | inactive | – |
| CNCCCC12CCC(c3ccccc31)c1ccccc12 | – | – | – | – | inactive | inactive | inactive | inactive | inactive | inactive | inactive | – |
| CN1CCC(=C2c3ccccc3C=Cc3ccccc32)CC1 | – | – | – | – | inactive | inactive | inactive | inactive | inactive | inactive | inactive | – |
| Cc1ccccc1N1C(=O)c2cc(S(N)(=O)=O)c(Cl)cc2NC1C (stereo not given) | – | – | 6.66% (inactive) and 10.8% (inactive) and 1.37% (inactive) | – | inactive | inactive | inactive | inactive | inactive | inactive | inactive | – |
| O=C1Cc2cc(CCN3CCN(c4nsc5ccccc45)CC3)c(Cl)cc2N1 | – | – | -0.117% (inactive) and 9.6% (inactive) | – | inactive | inactive | inactive | inactive | inactive | inactive | inactive | – |
| COc1nc(C)nc(Cl)c1NC1=NCCN1 | – | – | 0.253% (inactive) and 33% (inactive) | – | inactive | inactive | inactive | inactive | inactive | inactive | inactive | – |
| CN(C)CCC=C1c2ccccc2C=Cc2ccccc21 | – | – | – | – | inactive | inactive | inactive | inactive | inactive | inactive | inactive | 10 µM (active) |
| CC(=O)OCC(CCn1cnc2cnc(N)nc21)COC(C)=O | – | – | 13.8% (inactive) | – | – | – | – | – | – | – | – | – |
| OCCN1CCN(CCCN2c3ccccc3Sc3ccc(C(F)(F)F)cc32)CC1 | – | – | – | – | – | inactive | inactive | inactive | inactive | inactive | inactive | – |
| COc1ccccc1OCCNCC(O)COc1cccc2[nH]c3ccccc3c12 (stereo not given) | – | – | 6.87% (inactive) and 32.1% (inactive) | – | – | inactive | inactive | inactive | inactive | inactive | inactive | – |
| CC1(C)O[C@H]2CC(=O)OC[C@]23[C@H]2CC[C@@]4(C)[C@H](c5ccoc5)OC(=O)[C@H]5O[C@]54[C@]2(C)C(=O)C[C@@H]13 | – | – | 0.83% (inactive) | – | – | – | – | – | – | – | – | – |
| CN(CCOc1ccc(NS(C)(=O)=O)cc1)CCc1ccc(NS(C)(=O)=O)cc1 | – | – | 1.01% (inactive) | – | – | – | – | – | – | – | – | – |
| COc1ccccc1OCC(O)CN1CCN(CC(=O)Nc2c(C)cccc2C)CC1 (stereo not given) | – | – | 19.4% (inactive) and 42.5% (inactive) | – | – | inactive | inactive | inactive | inactive | inactive | inactive | – |
| Clc1ccc2nsnc2c1NC1=NCCN1 | – | – | 11.7% (inactive) and 4.37% (inactive) | – | – | inactive | inactive | inactive | inactive | inactive | inactive | – |
| Nc1nc2c(ncn2COC(CO)CO)c(=O)[nH]1 | – | – | -13.4% (inactive) and 3.21% (inactive) | – | inactive | inactive | inactive | inactive | inactive | inactive | inactive | – |
| CN1CCN(C2=Nc3cc(Cl)ccc3Nc3ccccc32)CC1 | – | – | -2.07% (inactive) and 20.9% (inactive) | – | inactive | inactive | inactive | inactive | – | – | – | – |
| CN1C(C(=O)Nc2ccccn2)=C(O)c2ccccc2S1(=O)=O | – | – | -1.29% (inactive) and 1.85% (inactive) | – | inactive | inactive | – | inactive | inactive | inactive | inactive | – |
| OCCN(CCO)c1nc(N2CCCCC2)c2nc(N(CCO)CCO)nc(N3CCCCC3)c2n1 | – | – | 7.4% (inactive) | – | inactive | inactive | – | – | – | – | – | – |
| CN1CCC(=C2c3ccccc3CC(=O)c3sccc32)CC1 | – | – | – | – | – | inactive | inactive | inactive | inactive | inactive | inactive | – |
| CC[N+](CC)(CC)CCOc1cccc(OCC[N+](CC)(CC)CC)c1OCC[N+](CC)(CC)CC | – | – | 4.54% (inactive) and -6.53% (inactive) | – | – | inactive | inactive | inactive | inactive | inactive | inactive | – |
